Laboratory results from PubChem BioAssay.
Activity calls are given as the source filed them.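 The calls were made as follows, unless noted: active = compounds that lower viability of the colon cancer cells in the luminescence readout, with no numeric limit stated; inactive = the rest.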

Columns and labels:
[1] = stimulators of nuclear beta-catenin in C2C12, primary screen, imaging, WNT3A-conditioned medium, mouse C2C12, NPC library (AID 1117326; in the data active = nuclear beta-catenin stimulation mostly above about 4.2%, no sharp cut-off; inactive = mostly below about 10%; also: reference of the scale not given here); conditions: stronger effect = higher value
[2] = stimulators of insulin release from INS-1E, primary screen, cell-based, 5 mM glucose, NPC library (AID 1117329;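 active = compound raises insulin release from rat beta cells at 5 mM glucose, no numeric limit stated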; also: reference of the scale not given here); conditions: rat INS-1E insulin secretion, at 10 µM, stronger effect = higher value
[3] = growth inhibition of GSK3B-pretreated HCT116 cells – cell-based, CellTiter-Glo, 0.2 to 20 µM (AID 1117336;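 active = compounds lowering colon cancer cell viability after pretreatment blocking the GSK3B kinase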); conditions: HCT116 viability after GSK3B inhibitor, at 20 µM, stronger effect = higher value
[4] = inhibition of endothelial tube formation, primary screen, imaging, VEGF stimulated, CD31 staining, tube area, NPC library (AID 1117340;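 active = compound that reduces growth-factor-driven endothelial tube area in a mixed cell culture, no cutoff stated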); conditions: VEGF-stimulated ADSC/ECFC co-culture, at 10 µM, stronger effect = higher value
[5] = glucagon-like peptide 1 release enhancers, primary assay, NCI-H716 cell line, NPC library (AID 1117341;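 active = compound raises GLP1 secretion from the human gut endocrine cells, with no numeric limit stated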; also: reference of the scale not given here); conditions: NCI-H716 cells, at 10 µM, stronger effect = higher value
[6] = HCT116 colon cancer cell growth inhibition, primary screen, CellTiter-Glo luminescence, NPC library (AID 1117342;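 active = compounds that lower survival of HCT116 colon cancer cells in the luminescence readout, no numeric limit stated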); conditions: at 20 µM (top of the series)
[7] = CellTiter-Glo luminescent readout of SW480 viability loss, NPC library primary (AID 1117343); conditions: CellTiter-Glo luminescence; at 20 µM (top of the series)
[8] = decreased DLD-1 cellular survival, CellTiter-Glo luminescent readout, NPC compound collection, primary HTS (AID 1117346;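 active = compounds that lower survival of DLD-1 colon cancer cells in the luminescence readout, no cutoff given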); conditions: DLD-1 viability, CellTiter-Glo luminescence; at 20 µM (top of the series)

| SMILES | nuclear beta-catenin stimulation ([1]; at 10 µM) | nuclear beta-catenin stimulation ([1]; stimulation, at 2 µM) [%] | insulin secretion stimulation [2] | viability decrease [3] | tube area decrease [4] | GLP1 secretion stimulation [5] | inhibition of viability [6] | viability decrease (inhibition) [7] | viability decrease (inhibition) [8] |
| --- | --- | --- | --- | --- | --- | --- | --- | --- | --- |
| Cc1cccc(N(C)C(=S)Oc2ccc3c(c2)C2CCC3C2)c1 (stereo not given) | 0.3% (inactive) | 0.6 | 1% (inactive) | -64.8% (inactive) | 15.8% (inactive) | -4.7% (inactive) | 50.2% (active) | 80% (active) | 56.8% (active) |
| CCN1CCCC1CN (stereo not given) | 1.1% (inactive) | 1.8 | 4.8% (inactive) | 39.7% (inactive) | -0.3% (inactive) | 3.1% (inactive) | 32.2% (inactive) | 43.3% (inactive) | 12.4% (inactive) |
| NCCNc1ccc(NCCN)c2c1C(=O)c1ccncc1C2=O | 22.6% (inactive) | 8.9 | -0.4% (inactive) | 67.3% (active) | 91.4% (active) | -4.8% (inactive) | 47% (inactive) | 1.2% (inactive) | 14.7% (inactive) |
| NCCC(=O)[N-][C@@H](Cc1cnc[nH]1)C(=O)O.[Zn] | -0.4% (inactive) | -0.2 | -0.8% (inactive) | -1.2% (inactive) | 9.1% (inactive) | 1.7% (inactive) | -12.4% (inactive) | -14.8% (inactive) | 5.9% (inactive) |
| Cc1onc(-c2ccccc2)c1C(=O)Cl | 0% (inactive) | -1.4 | 2.75% (inactive) | 0.5% (inactive) | -12.1% (inactive) | 1.7% (inactive) | 1.8% (inactive) | -5.7% (inactive) | -12.5% (inactive) |
| COc1ccc2cc(Br)ccc2c1 | -0.6% (inactive) | -0.3 | 0.9% (inactive) | -1.1% (inactive) | 3.3% (inactive) | -5% (inactive) | -2.2% (inactive) | -5.1% (inactive) | -6% (inactive) |
| CC(=O)O[C@@H]1C(=O)O[C@@H]2[C@H]1OC(=O)[C@@H]2OC(C)=O | 0.6% (inactive) | -1.1 | 2.4% (inactive) | 19.5% (inactive) | -1% (inactive) | -3.4% (inactive) | 22.9% (inactive) | 18.7% (inactive) | 4.6% (inactive) |
| Nc1ccc(S(=O)(=O)Nc2ccccc2)cc1 | 1% (inactive) | 0.9 | -2.7% (inactive) | -9.8% (inactive) | 10.5% (inactive) | 3.7% (inactive) | -1.7% (inactive) | 5.2% (inactive) | 0.95% (inactive) |
| O=C(O)c1c(O)c(-c2ccccc2)nc2ccccc12 | 0.5% (inactive) | -0.8 | 3% (inactive) | 66.1% (active) | 2.6% (inactive) | -0.1% (inactive) | 39.2% (inactive) | 107% (active) | 39% (inactive) |
| C/C(=N/NC(=O)c1ccncc1)C(=O)O | -0.8% (inactive) | -0.3 | -0.8% (inactive) | -23.6% (inactive) | -6.8% (inactive) | -2.8% (inactive) | -1.23% (inactive) | 17.4% (inactive) | 4.2% (inactive) |
| COc1ccccc1OC(=O)Oc1ccccc1OC | 1.1% (inactive) | 0.3 | -2.4% (inactive) | 6.05% (inactive) | 14.8% (inactive) | 1.6% (inactive) | 3.6% (inactive) | 31.6% (inactive) | 14.4% (inactive) |
| C[C@@H](O)[C@H]1C(=O)N2C(C(=O)O)=C([C@H]3CCCO3)S[C@H]12 | 0.5% (inactive) | 0.5 | -1.8% (inactive) | 13.8% (inactive) | -11.6% (inactive) | 1.1% (inactive) | 3.4% (inactive) | 34.6% (inactive) | 11.2% (inactive) |
| CN1N=C(C(N)=O)CCC1=O | 1.1% (inactive) | 1.9 | 1.05% (inactive) | 3.8% (inactive) | 1.5% (inactive) | 2.5% (inactive) | 15.3% (inactive) | -11.3% (inactive) | 10.1% (inactive) |
| Cc1cc(O)c(C(C)C)cc1Cl | -0.5% (inactive) | 1.2 | -0.9% (inactive) | 36.1% (inactive) | -10.5% (inactive) | 29.3% (active) | -9.5% (inactive) | 22% (inactive) | 19.5% (inactive) |
| CCN1CCCC1=O | -0.1% (inactive) | 2.9 | 2.6% (inactive) | 18.7% (inactive) | -19.9% (inactive) | 4.1% (inactive) | -2.03% (inactive) | -20.4% (inactive) | -9.9% (inactive) |
| CCOCCn1c(C2CCN(CCc3ccc(C(C)(C)C(=O)O)cc3)CC2)nc2ccccc21 | -0.1% (inactive) | 1.3 | -0.3% (inactive) | -2.4% (inactive) | 3.7% (inactive) | -2.2% (inactive) | -1.6% (inactive) | -6.3% (inactive) | -10.2% (inactive) |
| CC(C)(C)c1ccc(C(=O)CCCCl)cc1 | -0.1% (inactive) | 0.6 | 3.7% (inactive) | -2.4% (inactive) | 20.9% (inactive) | -3.6% (inactive) | 10.3% (inactive) | -21.3% (inactive) | 0.9% (inactive) |
| CC(C)CCC[C@@H](C)[C@H]1CC[C@H]2[C@@H]3CC[C@H]4C[C@@H](O)CC[C@]4(C)[C@@H]3CC[C@]12C | 0% (inactive) | 0.5 | 1.1% (inactive) | 1.6% (inactive) | -1.6% (inactive) | -1.9% (inactive) | -2.8% (inactive) | -7.2% (inactive) | -8.7% (inactive) |
| O=C(O)Cn1cnnn1 | 0.5% (inactive) | -0.1 | -0.9% (inactive) | -1.1% (inactive) | -3.2% (inactive) | 3.3% (inactive) | 4.9% (inactive) | -14.8% (inactive) | 6% (inactive) |
| C[N+](C)(CCOc1ccccc1)Cc1cccs1 | -0.3% (inactive) | 1.1 | 2.65% (inactive) | 22.9% (inactive) | -14.7% (inactive) | -1.6% (inactive) | 27.5% (inactive) | -11.3% (inactive) | 1.8% (inactive) |
| CC(C)CCC[C@@H](C)[C@H]1CC[C@H]2[C@@H]3CC=C4C[C@@H](O)CC[C@]4(C)[C@@H]3CC[C@]12C | -0.4% (inactive) | -1 | 1% (inactive) | 26.9% (inactive) | 37.5% (inactive) | -2.1% (inactive) | 43.2% (inactive) | 52.2% (active) | 41.9% (inactive) |
| O=C(CCCN1CCN(c2ccc(F)cc2)CC1)NC1c2ccccc2CSc2ccccc21 (stereo not given) | 1.8% (inactive) | 1.3 | -0.2% (inactive) | 53.5% (active) | 32.7% (inactive) | 3.7% (inactive) | 47.5% (inactive) | 27.4% (inactive) | 14.8% (inactive) |
| CCCCCCCCCCCCCCCC(=O)OC(C)C | 0.6% (inactive) | 1.3 | 2.3% (inactive) | -9.5% (inactive) | -17.7% (inactive) | -1.2% (inactive) | 3.07% (inactive) | -0.2% (inactive) | -1.5% (inactive) |
| CC(C)=CCCC(C)=CCCC(C)=CCCC(C)=CCC1=C(C)C(=O)c2ccccc2C1=O | -0.4% (inactive) | 0 | 0.5% (inactive) | 27.6% (inactive) | 3.6% (inactive) | -0.8% (inactive) | 37.8% (inactive) | 12.3% (inactive) | 11.1% (inactive) |
| CN1CCN(CCC(=O)N2c3ccccc3Sc3ccc(C(F)(F)F)cc32)CC1 | 2.3% (inactive) | 2.1 | 16.1% (inactive) | 72.7% (active) | 19.7% (inactive) | 11.5% (inactive) | 60% (active) | 117% (active) | 57.8% (active) |
| O=C1CCCc2c(O)cccc21 | 1.1% (inactive) | 2.2 | 0.3% (inactive) | 1% (inactive) | 19.3% (inactive) | 2.2% (inactive) | 11.4% (inactive) | 12.5% (inactive) | -7.2% (inactive) |
| CCCCCC=CCC=CCCCCCCCC(=O)OCC | 1.6% (inactive) | -0.5 | -1.8% (inactive) | -40% (inactive) | 7.8% (inactive) | 8.5% (inactive) | 17.5% (inactive) | 30.9% (inactive) | 54.5% (active) |
| Cc1c(F)cc2c(=O)c(C(=O)O)cn3c2c1CCC3C (stereo not given) | 1.9% (inactive) | 1.5 | -1.9% (inactive) | -181% (inactive) | -28% (inactive) | 1.5% (inactive) | 0.65% (inactive) | -16.3% (inactive) | -3% (inactive) |
| C=CCNCCCCCC[N+](C)(C)C | -1.4% (inactive) | 0.4 | -0.9% (inactive) | -5.7% (inactive) | -1.9% (inactive) | -0.6% (inactive) | -3.1% (inactive) | -2.3% (inactive) | -2.3% (inactive) |
| Cc1nc([N+](=O)[O-])cn1-c1ccc([N+](=O)[O-])cc1 | -0.1% (inactive) | -2.2 | 2% (inactive) | -6.7% (inactive) | 3.8% (inactive) | 3.6% (inactive) | 18.2% (inactive) | 10.4% (inactive) | -13.5% (inactive) |
